Source: PubChem BioAssay AID485317 (Broad Institute, 2010)
About 11,000 (3.8%) of roughly 290,000 compounds were called active. This excerpt belongs to a sample that is enriched for actives. A number with no mark means an inactive call.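 The calls were made as follows: active = mean replicate inhibition above about 79%, with every replicate also reaching it (limit read from the data); inconclusive = only one of the two criteria met; inactive = mean below limit and not every replicate reaching it.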

target: FAD-linked sulfhydryl oxidase ALR (Homo sapiens) (UniProt P55789); assay: ALR-catalysed DTT oxidation blockers – biochemical, H2O2 detection, HRP-luminol luminescence, single point, primary screen (AID 485317); settings: purified ALR, hits give high values, concentration not given here
Sequence (P55789 whole entry, looked up): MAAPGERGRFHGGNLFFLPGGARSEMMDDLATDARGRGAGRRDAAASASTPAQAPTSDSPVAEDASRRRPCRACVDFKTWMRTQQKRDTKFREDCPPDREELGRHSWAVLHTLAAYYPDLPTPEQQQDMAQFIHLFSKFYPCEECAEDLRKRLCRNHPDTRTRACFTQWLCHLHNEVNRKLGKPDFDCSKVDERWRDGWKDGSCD

Compound | inhibition
C[C@H]1COC(=O)[C@H](CC(=O)OC(C)(C)C)C/C=C\C[C@@H](CC(=O)N[C@H](CO)Cc2ccccc2)C(=O)N1 | 1.44%
Cc1ccc(-c2csc(NCCc3nc4cc(Cl)c(Cl)cc4n3CCOCCO)n2)cc1 | -6.99%
C=CCN(CC=C)CCOc1ccccc1[N+](=O)[O-] | -15.8%
COc1cc(OC)cc(-c2c(C#Cc3ccsc3)c3cc(-c4ccc(OC)cc4F)ccc3n2C)c1 | -17.2%
O=C(CSc1nc2ccccc2s1)Nc1ccc(C(=O)O)cc1 | -1.73%
O=C(CSc1ccccn1)N1CCN(S(=O)(=O)c2ccc(Cl)cc2)CC1 | -0.731%
O=[N+]([O-])c1ccc(O)c(/C=N/Nc2ccccc2[N+](=O)[O-])c1 | -10.4%
CCOc1ccc(C(=O)Nc2ccc(S(=O)(=O)NCC3CCCO3)cc2)cc1OCC (centres undefined) | 1.23%
CC(=O)Nc1ccc(-c2csc(NC=C3C(=O)OC(C)(C)OC3=O)n2)cc1 | 98.2% (active)
CCOC(=O)c1cc(C#N)c(N2CCCCC2)nc1-c1ccccc1 | 6.36%
O=C(CCCN1C(=O)/C(=C\c2ccccc2)SC1=S)Nc1ccccc1O | 1.84%
Cc1cc(C)nc(S/C=C/C(=O)c2ccccc2)n1 | 18.2%
COc1ccc(-c2nnc(SCC(=O)Nc3cccnc3Cl)n2C)cc1 | -3.14%
C=C(C)COc1ccc(-c2n[nH]c(C)c2-c2ccccc2OC)c(O)c1 | -0.153%
CCCCNc1c(-c2ccc(OC)c(Sc3ccc(OC)cc3)c2)nc2ccc(Cl)cn12 | -8.2%
COc1cnn(-c2ccc([N+](=O)[O-])cc2)c(=O)c1Cl | 4%
CN(CC(=O)NCCc1ccc(S(N)(=O)=O)cc1)CC(=O)Nc1ccc(F)c(F)c1F | -4.6%
O=C1N[C@@H](Cc2ccccc2)C(=O)N2[C@H]1C[C@]1(Br)c3ccccc3N(S(=O)(=O)c3ccccc3)[C@H]21 | -12.1%
COc1ccc(/C=N/NC(=O)c2ccc(Cl)cc2)cc1COC(C)=O | 5.91%
Cc1ccc2c(c1)NC(=O)[C@@]1(C)[C@@H](c3ccccc3)[C@H]3COc4ccc(Cl)cc4[C@@H]3N1C2=O | 0.863%
CC(C)c1c(C(=O)N/N=C/c2ccc(-c3ccccc3)cc2)nnn1-c1nonc1N | -10.7%
CCOc1ccc(Br)cc1CSC(=N)N | 98.3% (active)
O=C(CC(O)(C(F)(F)F)C(F)(F)F)Nc1ccc(Cl)c(Cl)c1 | 31.6%
Cc1ccc(NC(=O)CSCC(=O)Nc2sccc2C#N)cc1 | 98.7% (active)

Compound | inhibition
Cc1cc(C)c(-c2c(O)c3ccccc3n(C)c2=O)c(C)c1 | -13.7%
O=S(=O)(Nc1ncnc2sccc12)c1cccc(F)c1 | 8.21%
CCc1cc(-c2n[nH]c(=S)n2CC(C)C)cs1 | 94.7% (active)
Cc1ccc(C(=O)Oc2coc(CSc3nnc(NC(=O)c4cccs4)s3)cc2=O)cc1C | 0.72%
c1ccc2cc(CCCc3cc4ccccc4cn3)ncc2c1 | 2.21%
OCCCNc1nc(-c2ccccc2)c2cc(Cl)ccc2n1 | -2.06%
CCCCCCSc1ccc(-c2nc3ccc(Cl)cn3c2NCc2ccccc2)cc1 | -0.616%
CCCCn1c(N)c(N(CC(C)C)C(=O)C2CSC3(C)CCC(=O)N23)c(=O)[nH]c1=O (centres undefined) | -0.99%
COc1cccc(NC(=O)CC(c2ccc(OC(C)C)cc2)c2ccccc2OC)c1 (centres undefined) | 1.22%
Cc1ccc(C2(C)NC(=O)N(CC(=O)N3CC(=O)Nc4ccccc43)C2=O)cc1 (centres undefined) | 0.292%
O=C(c1cccs1)N1CCN(C(=O)N2CCOCC2)CC1 | 5.71%
COc1ccc(Cl)cc1NC(=O)CN(C)C(=O)c1cc(-c2cccs2)nn1-c1ccccc1 | 21.6%
O=C1Nc2ccccc2C12Nc1ccccc1S2 (centres undefined) | 98.7% (active)
COc1cccc(CNC(=O)COC(=O)CN2C(=O)NC3(CCCCC3C)C2=O)c1 (centres undefined) | 2.16%
O=C(CCl)NNc1nc(-c2ccccc2)c2cc(Cl)ccc2n1 | 58.6%
O=c1oc2ccccc2cc1-c1csc(Nc2ccc(O)cc2)n1 | 32.6%
Cc1ccc(C)c2c1cc(C)c1nnc(SCC(=O)Nc3cccc(C(=O)O)c3)n12 | 3.23%
COc1ccc(NC(=O)CCN2CCCC2)c(OC)c1 | -4.61%
CC(C)c1nc(SCC(=O)Nc2cccc(C(=O)O)c2)c2c3c(sc2n1)CCCC3 | 98.2% (active)
CNC(=O)CN1C(=O)c2ccccc2S1(=O)=O | 96.2% (active)
CCOc1ccccc1NC(=O)C1CCC(CNc2c(N3CCOCC3)c(=O)c2=O)CC1 (centres undefined) | -8.1%
CC1=C/C(=N\OS(=O)(=O)c2ccccc2)C=CC1=O | 98.9% (active)
Cc1ccc(C)c(OCC(=O)NNC(=O)C2CCC2)c1 | -3.99%
O=C(NCCC1CCCCN1S(=O)(=O)c1ccc(Cl)cc1)C(=O)NCc1ccco1 (centres undefined) | -1.02%

Compound | inhibition
Oc1ccc(/C=N/Nc2nc(-c3ccccc3F)nc3ccccc23)c(O)c1 | 6.31%
O=C(Nc1ccccc1C(=O)O)c1ccc(N2C(=O)C3CC=CCC3C2=O)cc1 (centres undefined) | 2.58%
Cc1cc(C)c(C#N)c(SCC(=O)Nc2ccccc2)n1 | -3.28%
O=C(CN1CCN(c2ccc(Cl)cc2)CC1)c1ccccc1 | 4.7%
Cc1cc(Nc2ccc(Cl)cc2)nc(N2CCOCC2)n1 | -2.6%
CC(C(=O)NC1CCS(=O)(=O)C1)N1C(=O)/C(=C/c2ccc(Cl)cc2)SC1=S (centres undefined) | 98.5% (active)
O=C(C1CC1)N1CCN=C1SCc1ccc(Cl)cc1 | 98.3% (active)
Cc1ccccc1N1CCN(CCCOc2ccc3c(C)cc(=O)oc3c2)CC1 | -0.584%
CCCc1cc(=O)[nH]c(SCC(=O)c2cc(C)n(CCC)c2C)n1 | 96% (active)
Cc1cc(C(=O)NC2CC(C)(C)Cc3c2cnn3-c2ccccc2)n[nH]1 (centres undefined) | 92.1% (active)
O=C(N/N=C/c1ccccn1)c1cccnc1 | -5.07%
NC(=O)c1ccsc1NC(=O)COC(=O)COc1ccc(C=O)cc1 | 0.523%
Cc1ccccc1NC(=O)NCc1ccco1 | -5.6%
CC1=NN(c2ccc(Cl)c(C(=O)O)c2)C(=O)/C1=C/c1ccc(-c2ccccc2[N+](=O)[O-])o1 | 71.4%
Cc1sc2nc(CSCC(=O)Nc3c(Cl)cccc3Cl)[nH]c(=O)c2c1C | 36.7%
Cc1cc(C(=O)CC#N)c(C)n1CC(F)(F)F | 94.8% (active)
COc1ccc(C(=O)N(Cc2ccccc2)c2ccc(C)cc2)cc1S(=O)(=O)N1CCOCC1 | 18.8%
S=c1[nH]nc(-c2ccco2)n1/N=C/c1ccc(Br)s1 | 68.5%
Cc1occc1C(=O)N/N=C/c1ccc(-c2cccc([N+](=O)[O-])c2)o1 | -4.94%
S=C(NCc1ccco1)NCc1ccccc1Cl | -9.19%
Cc1ccc(C)c(Cn2nnc3c(=O)[nH]c(C(=O)Nc4ccc(F)cc4)nc32)c1 | 95.6% (active)
CN(CC(=O)NC1CCCCC1)S(=O)(=O)c1ccc(Br)s1 | -15%
CSc1ccccc1NC(=O)C(C)N1C(=O)c2ccccc2S1(=O)=O (centres undefined) | -4.05%
O=C(Nn1cnnc1)c1ccc([N+](=O)[O-])cc1 | -3.87%

Compound | inhibition
CCCCCCNC(=O)CSc1nccn1Cc1ccccc1 | -0.072%
CC1(NC(=O)CCS(=O)(=O)c2ccc(Cl)cc2)CCS(=O)(=O)C1 (centres undefined) | -4.01%
O=C(CCCN=C1NS(=O)(=O)c2ccccc21)OCC(=O)c1ccc(F)c(F)c1 | -7.91%
CC(Sc1cccc[n+]1[O-])C(=O)Nc1cccc(S(=O)(=O)N2CCOCC2)c1 (centres undefined) | 96.9% (active)
COc1ccccc1NS(=O)(=O)c1ccc(C(=O)N2CCN(c3ccccc3O)CC2)cc1 | 30.3%
CC(OC(=O)/C=C/c1ccccc1)C(=O)Nc1ccc(C(N)=O)cc1 (centres undefined) | -4.35%
COc1ccc(C(=O)NC(=S)NC2CCCCC2)cc1 | 3.44%
Cc1ccc(C(=O)N/C(=C/c2cccs2)C(=O)NCC2CCCO2)cc1 (centres undefined) | -0.67%
COc1cccc(CC(=O)OCC(=O)NCc2ccc3c(c2)OCO3)c1 | -0.907%
CC(C)Cc1nc(N2CCOCC2)c(C#N)c2c1CCC2 | -5.9%
Cc1cc(NC(=O)CSCC(=O)NC(C)c2ccccc2)no1 (centres undefined) | -11.9%
O=C(COc1ccccc1)N1CCN=C1SCc1cccc(F)c1 | 15.7%
Cc1ccsc1C(=O)OCC(=O)NCCc1ccccc1 | -5.18%
CCCCn1nc(C(=O)Nc2cccc(C(=O)NC3CC3)c2)c2ccccc2c1=O | -0.223%
COc1ccc(NC(=O)CSc2ncnc3[nH]ncc23)cc1 | 98.6% (active)
COc1ccc(N2C(=O)CC(Sc3n[nH]c(-c4ccc(C)cc4)n3)C2=O)cc1 (centres undefined) | 98.9% (active)
Cc1[nH]c2ccccc2c1/C=N\NC(=O)Cn1nnc(-c2ccccc2)n1 | -18.5%
CCCC(=O)N1c2ccc(-c3csc(N)n3)cc2CC1C (centres undefined) | 98.9% (active)
CC(=O)c1ccc(NC(=O)CSC(=S)N2CCCC2)cc1 | 92.8% (active)
COc1ccc(-c2csc(NC(=O)COC(=O)c3ccc(Br)o3)n2)cc1 | 53.6%
Cc1ccc(N2C(=O)C(Cc3ccccc3)NC2=S)cc1 (centres undefined) | 25.5%
Cc1ccc(S(=O)(=O)NCC(=O)NNC(=O)c2ccc(Br)cc2)cc1C | -2.29%
